Screening data (PubChem BioAssay)
In the library only some 4.3% were active in any assay of this set; here they are far more common.
FAS TE block = FAS thioesterase (human) inhibition. actives 0.67% (n = 360,000). inhibition, % at 15 µM. AID 602261. recombinant FAS-TE, OMFH fluorogenic substrate, fluorescence endpoint;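 active = compounds whose normalised, plate-corrected inhibition of enzyme fluorescence in the single-dose primary screen is 50% or more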;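 also: 0% = DMSO with enzyme and 100% = substrate without enzyme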
Target sequence (P49327 whole entry, looked up): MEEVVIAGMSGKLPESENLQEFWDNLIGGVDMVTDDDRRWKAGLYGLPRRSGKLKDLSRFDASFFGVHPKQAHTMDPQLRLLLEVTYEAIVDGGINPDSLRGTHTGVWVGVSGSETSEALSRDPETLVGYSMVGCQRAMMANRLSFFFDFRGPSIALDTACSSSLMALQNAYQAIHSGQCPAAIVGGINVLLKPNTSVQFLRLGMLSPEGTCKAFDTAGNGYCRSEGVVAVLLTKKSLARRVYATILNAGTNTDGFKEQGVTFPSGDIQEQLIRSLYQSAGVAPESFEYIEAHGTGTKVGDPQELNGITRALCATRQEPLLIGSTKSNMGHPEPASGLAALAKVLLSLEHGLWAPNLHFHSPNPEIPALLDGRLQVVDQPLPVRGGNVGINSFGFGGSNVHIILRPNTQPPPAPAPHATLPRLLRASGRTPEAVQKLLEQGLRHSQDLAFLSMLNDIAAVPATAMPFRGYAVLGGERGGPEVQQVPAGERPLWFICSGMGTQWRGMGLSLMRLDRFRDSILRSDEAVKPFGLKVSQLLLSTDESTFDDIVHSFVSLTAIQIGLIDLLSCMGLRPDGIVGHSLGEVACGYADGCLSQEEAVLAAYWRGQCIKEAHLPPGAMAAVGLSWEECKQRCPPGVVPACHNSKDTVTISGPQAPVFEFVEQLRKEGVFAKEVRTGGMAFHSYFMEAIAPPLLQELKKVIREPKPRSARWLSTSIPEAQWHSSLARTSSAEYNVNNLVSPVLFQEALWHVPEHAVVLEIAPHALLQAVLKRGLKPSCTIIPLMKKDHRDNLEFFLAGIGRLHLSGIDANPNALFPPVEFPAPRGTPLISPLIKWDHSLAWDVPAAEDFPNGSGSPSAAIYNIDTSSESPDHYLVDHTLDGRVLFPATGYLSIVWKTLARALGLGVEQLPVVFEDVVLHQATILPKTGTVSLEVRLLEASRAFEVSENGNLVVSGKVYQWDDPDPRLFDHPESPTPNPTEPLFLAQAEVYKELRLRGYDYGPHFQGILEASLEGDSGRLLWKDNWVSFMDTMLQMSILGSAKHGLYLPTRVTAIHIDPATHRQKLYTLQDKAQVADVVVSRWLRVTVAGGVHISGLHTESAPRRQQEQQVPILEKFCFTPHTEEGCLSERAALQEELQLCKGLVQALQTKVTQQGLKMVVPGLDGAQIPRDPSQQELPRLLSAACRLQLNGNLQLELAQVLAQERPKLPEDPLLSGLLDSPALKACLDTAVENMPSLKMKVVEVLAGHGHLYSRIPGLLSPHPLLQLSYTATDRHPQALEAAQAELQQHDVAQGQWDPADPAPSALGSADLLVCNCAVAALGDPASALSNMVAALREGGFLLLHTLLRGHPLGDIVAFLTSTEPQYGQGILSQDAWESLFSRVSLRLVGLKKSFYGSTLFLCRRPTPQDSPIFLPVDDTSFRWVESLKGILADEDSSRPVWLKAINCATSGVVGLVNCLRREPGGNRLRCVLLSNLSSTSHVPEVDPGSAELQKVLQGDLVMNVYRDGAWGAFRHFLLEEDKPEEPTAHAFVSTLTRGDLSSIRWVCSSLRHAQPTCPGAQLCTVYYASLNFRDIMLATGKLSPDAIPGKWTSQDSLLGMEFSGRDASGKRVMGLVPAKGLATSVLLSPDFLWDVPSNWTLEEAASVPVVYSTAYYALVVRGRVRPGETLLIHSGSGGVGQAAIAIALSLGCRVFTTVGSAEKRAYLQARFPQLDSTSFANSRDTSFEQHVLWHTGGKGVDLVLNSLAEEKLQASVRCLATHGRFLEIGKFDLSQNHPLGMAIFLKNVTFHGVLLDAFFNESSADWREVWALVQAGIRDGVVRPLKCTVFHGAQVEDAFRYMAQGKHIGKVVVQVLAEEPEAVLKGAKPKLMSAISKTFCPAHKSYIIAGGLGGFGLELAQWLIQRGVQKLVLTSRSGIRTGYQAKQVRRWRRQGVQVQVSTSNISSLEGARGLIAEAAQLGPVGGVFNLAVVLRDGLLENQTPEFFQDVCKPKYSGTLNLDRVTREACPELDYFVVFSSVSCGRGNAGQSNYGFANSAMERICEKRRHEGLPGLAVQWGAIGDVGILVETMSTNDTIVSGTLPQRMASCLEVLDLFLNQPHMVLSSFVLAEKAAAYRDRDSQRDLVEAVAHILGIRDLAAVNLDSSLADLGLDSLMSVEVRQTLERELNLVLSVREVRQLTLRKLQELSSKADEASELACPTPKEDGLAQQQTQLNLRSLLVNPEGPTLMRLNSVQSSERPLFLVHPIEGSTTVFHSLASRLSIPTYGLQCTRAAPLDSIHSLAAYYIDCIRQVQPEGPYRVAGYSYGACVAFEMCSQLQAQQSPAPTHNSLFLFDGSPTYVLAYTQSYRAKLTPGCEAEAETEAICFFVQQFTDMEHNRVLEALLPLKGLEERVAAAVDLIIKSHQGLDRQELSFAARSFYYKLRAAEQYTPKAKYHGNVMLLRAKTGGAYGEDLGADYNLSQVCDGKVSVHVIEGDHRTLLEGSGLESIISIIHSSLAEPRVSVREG
NadD inh = NadD (S. aureus) enzyme inhibition. purified NadD enzyme, colorimetric absorbance read-out. inhibition, % at 20 µM. actives 0.78% (n = 360,000). AID 602399; in the data active = inhibition above about 26%
rCAG binder = molecules binding r(CAG) RNA repeats; actives 1.3% (n = 370,000); inhibition, % at 3 µM; r(CAG) RNA repeat, TO-PRO-1 dye displacement fluorescence;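 active = inhibition above the plate cutoff, the mean of all test compounds on that plate plus 3 SD, cut at about 35% in these data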;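 also: 0% = DMSO alone and 100% = 100 µM mitoxantrone as full dye displacement; higher means more dye released from RNA so lower well fluorescence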
NR3A LBD binder = modulators (binders) of human NR3A ligand-binding domain; NR3A LBD differential scanning fluorimetry, Tm shift; 0% = protein alone, 100% = glycine-bound protein; Tm shift relative to glycine control, % at 25 µM; actives 2.5% (n = 340,000);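 active = melting temperature shift of at least 10% of the positive control shift, at one fixed dose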
NadD inh conf = NadD (S. aureus) inhibition, single concentration confirmation; inhibition, % at 20 µM; shares compounds with NadD inh; actives 13% (n = 2,000); purified S. aureus NadD, colorimetric enzyme assay; in the data active = inhibition mostly above about 42%, no sharp cut-off; inactive = mostly below about 42%
* marks the source's active call; other numbers are inactive results; / = no result shown.

SMILES	FAS TE block	NadD inh	rCAG binder	NR3A LBD binder	NadD inh conf
CC(C)c1ccc(NC(=O)COc2ccc(S(=O)(=O)N3CCOCC3)cc2)cc1	-7	46*	5	2	1
C#CCn1c(=NC(=O)c2ccc(S(=O)(=O)N3CCCc4ccccc43)cc2)sc2cc(S(N)(=O)=O)ccc21	23	50*	-14	19*	39
COc1ccc([C@H]2C(C#N)=C([S-])N[C@](C)(O)[C@@H]2[n+]2ccccc2)cc1	-17	45*	10	4	39
Cc1ccccc1NC(=S)NC(=O)c1cc(-c2ccccc2)nc2ccccc12	21	38*	9	2	28
Cc1cc(=O)oc2cc(OCc3ccc(C(=O)OCC(=O)Nc4ccc(N(C)C)cc4)cc3)ccc12	-6	35*	15	-1	5
CCCCCc1ccc(NC(=O)OCCN2C(=O)CCC23CCC(c2ccccc2)CC3)cc1 (configuration not stated)	/	/	1	/	/
CC(/C=N/NC(=O)c1ccc(CN2c3cccc4cccc(c34)S2(=O)=O)cc1)c1ccccc1 (configuration not stated)	10	27	17	-1	/
COc1ccc(C(=O)Oc2c(C)occc2=O)cc1OC	-5	0	-1	0	/
COc1cc(NC(=O)COc2ccc(Cl)cc2)ccc1-c1cc2ccccc2oc1=O	23	38*	15	10*	5
Cc1cc2nc(-c3ccc(SCC(=O)Nc4ccc(S(=O)(=O)N5CCCC5)cc4)nc3)[nH]c2cc1C	6	40*	16	21*	11
O=C(NCc1n[nH]c(=S)n1-c1cccc(Cl)c1)c1ccc(S(=O)(=O)N2CCCC2)cc1	-5	-8	10	3	/
Cc1ccccc1-n1nc2c(c1NC(=O)c1c(-c3ccccc3Cl)noc1C)CSC2	19	63*	17	-1	34
Cc1ccc(-n2c(SCC(=O)Nc3ccc4c(c3)OCCO4)nnc2-c2cccnc2)cc1	/	/	0	/	/
O=C(NC1CCCC1)C(c1ccc(F)cc1)N(C(=O)Cc1cccs1)c1ccc2c(c1)OCCO2 (configuration not stated)	4	0	-3	-17	/
O=C(NC(Cc1c[nH]c2ccccc12)C(=O)O)/C(=C/c1ccc(F)cc1)NC(=O)c1ccccc1 (configuration not stated)	1	-3	21	0	/
Cc1ccccc1-n1nc2c(c1NC(=O)CCCl)CSC2	-3	-4	11	0	/
O=C(COC(=O)Cc1ccccc1F)Nc1ccc2[nH]c(=O)[nH]c2c1	-3	2	3	-1	/
Cc1cc(N2CCN(C(=O)OC(C)(C)C)C[C@@H]2C)ccc1N1CCN(Cc2ccccc2)[C@H](C)C1	/	/	3	/	/
CC(C)(C)OC(=O)NCCc1ccccc1/C=C/S(=O)(=O)NC1CCCC1	/	/	3	/	/
Cc1ccc(-c2nc3ccccc3[nH]2)cc1NC(=O)c1sc2cc(Cl)ccc2c1Cl	5	29*	8	0	12
Cc1cc(NC(=O)c2ccccc2NS(=O)(=O)c2c(C)c(C)cc(C)c2C)no1	-2	8	25	7	/
COc1ccc(/C=N/NC(=O)c2nc(-c3ccccc3)cc(-c3ccccc3)n2)cc1O	35	38*	15	-432	42
COc1ccccc1CNc1nc(Nc2cccc(-c3cnco3)c2)c2sccc2n1	25	40*	8	/	15
O=C(Nc1ccccc1)OCCOc1ccccc1	1	-8	-2	-11	/
COc1ccccc1C(=O)NCCC(=O)N1CC=C(c2ccccc2)CC1	-2	42*	-4	-1	8
SMILES	FAS TE block	NadD inh	rCAG binder	NR3A LBD binder	NadD inh conf
Cc1ccc(-n2nc3c(c2NC(=O)/C=C\c2ccc4c(c2)OCO4)CSC3)c(C)c1	4	31*	15	-6	57*
Cc1cccc2sc(NC(=O)C3CCN(S(=O)(=O)c4cc([N+](=O)[O-])ccc4Cl)CC3)nc12	46	46*	24	2	6
Cc1cc2cc(CNC(=S)NC3CCCCC3)ccc2n1C	-72	34*	5	5	6
COc1ccc(OC)c(NC(=O)C(Sc2ccccc2)c2ccccc2)c1 (configuration not stated)	31	-1	-5	-5	/
Cc1ccccc1CNC(=S)OC1CCC12CCC(c1ccccc1)CC2 (configuration not stated)	/	/	4	/	/
O=C(CCn1nnc2ccccc21)N1CCN(c2ccc(F)cc2)CC1	/	/	0	/	/
CCN1CCc2c(sc3c2c(NCc2ccco2)nc2nnnn23)C1	-10	38*	-3	-5	8
O=C(/C=C/c1cccc([N+](=O)[O-])c1)NC(=S)Nc1cccc(NC(=O)c2ccccc2Cl)c1	-1	29*	12	9	-5
CCCCOc1ccc(C(=O)n2ccc3ccc(-c4ccc5ccn(Cc6ccc(OC)cc6)c5c4)cc32)cc1	/	/	24	/	/
CCCCNC(=O)Cn1nnc(-c2ccccc2)c1COc1ccc(C(C)=O)cc1	-1	-2	0	/	/
Cc1cc(NC(=O)Nc2cccc(Cl)c2)n(-c2ccccc2)n1	3	0	3	-5	/
O=C(Nc1ccccc1C(F)(F)F)NC1(C(=O)N2CCOCC2)CCCCC1	18	31*	72*	-4	46
C=CCn1c(=NC(=O)c2cc(-c3cccs3)nc3ccccc23)sc2cc(S(N)(=O)=O)ccc21	18	51*	30	28*	59*
COc1ccc2nc(C)cc(SCC(=O)N/N=C/c3ccccc3)c2c1	2	-4	3	-3	/
COc1ccccc1NC(=O)c1c(Nc2ccccc2C)sc(C(=O)Nc2cccc(Cl)c2)c1N	36	35*	26	31*	47*
O=C(COc1cccc2ccccc12)N/N=C/c1ccc(Sc2nc3ccccc3s2)o1	19	36*	5	9	27
CCCCNC(=O)c1nc(C2CCN(S(=O)(=O)c3ccc(Cl)cc3)CC2)oc1-c1ccccc1	/	/	4	/	/
C=CCn1c(=NC(=O)c2sc3ccccc3c2Cl)sc2cc(S(N)(=O)=O)ccc21	-13	36*	/	16*	0
Cc1ccc(S(=O)(=O)NCC2COc3ccccc3O2)cc1 (configuration not stated)	3	-3	0	10	/
